Source: PubChem BioAssay AID686979 (National Center for Advancing Translational Sciences (NCATS), 2013)
Several values for one entry are separate records, joined by “and”; a condition that tells them apart may be missing. Equal entries are not always repeated. Out of some 420,000 compounds screened, about 50,000 (12%) were called active. A call without a number means that no potency is given here. Inconclusive results (about 26%) are left out. This is one part of a sample in which actives are shown more often than they occur. Calls follow the shape of the dose curve; as a rule, active = well fitted inhibition curve with a large enough effect; inconclusive = small, poorly fitted or top-dose-only effect; inactive = flat fitted curve, though single readings scatter.

Assay: qHTS for Inhibitors of human tyrosyl-DNA phosphodiesterase 1 (TDP1): qHTS in cells in presence of CPT; also: nearly all actives have a fitted effect of over 55% in size
Conditions: chicken DT40 Tdp1-/-;hTDP1 cells + 20 nM CPT, ATP luminescence, 48 h; series mostly up to 46.2 µM
Outline: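 Chicken DT40 Tdp1-/- cells complemented with human TDP1, 400 cells/well, exposed to compounds plus 20 nM camptothecin for at least 48 h at 37 C; viability read as ATP content by CellTiter-Glo luminescence.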
Potency is read from the fitted curve at half-maximal effect.

SMILES | Potency
CN(CC(=O)Nc1ccccc1F)CC(=O)Nc1ccccc1Br | inactive
Cn1ccsc1=NC(=O)c1cc(S(=O)(=O)N2CCOCC2)ccc1Cl | inactive
CN(CC(=O)Nc1ccc(Cl)cc1)C(=O)c1ccc(COc2ccccc2)cc1 | inactive
Cc1cc(C)c2nc(SCC(=O)N(C)C3CCS(=O)(=O)C3)cc(C)c2c1 (configuration not stated) | 23.1 µM (active)
CCn1c(Cc2ccccc2)nnc1SCc1nc2ccccc2c(=O)[nH]1 | inactive
O=C(NCc1nnc(SCC(=O)N2CCCCCC2)o1)c1ccc(F)cc1 | inactive
Cc1ccc(Nc2nc(CSc3nnc(-c4ccncc4)n3-c3ccccc3C)cs2)cc1 | 13 µM (active)
COc1ccc(/C=C(\C#N)C(=O)OCC(=O)N(C)C2CCS(=O)(=O)C2)cc1 (configuration not stated) | inactive
COc1cccc(CNC(=O)c2nnn(CC(=O)Nc3cc(Cl)ccc3C)c2N)c1 | inactive
Cc1oc2ccc(O)c(CN3CCC(C)CC3)c2c1C(=O)Nc1ccccc1 | 14.6 µM (active)
N#CCSc1ccccc1NC(=O)CN1C(=O)NC(CCc2ccccc2)C1=O (configuration not stated) | inactive
Cc1cccc(N(Cc2ccccc2)C(=O)c2cc(S(=O)(=O)N3CCOCC3)ccc2F)c1 | 18.4 µM (active)
CN1C(=O)[C@H]2[C@@H](/C=C/c3ccccc3)N3C(=O)CN(Cc4ccc(-c5ccccc5)cc4)C(=O)[C@@]3(C)[C@H]2C1=O | 25.9 µM (active)
COc1ccc(CCNC(=O)COc2cc(C)cc3oc(=O)c(C)c(C)c23)cc1OC | inactive
Cc1ccc(S(=O)(=O)N2CCCCC2)cc1NC(=O)c1cccnc1 | inactive
COc1cccc(C(=O)NNC(=O)c2cccc(F)c2)c1 | inactive
CC=CCn1c(SCCCc2ccccc2)nc2c1c(=O)[nH]c(=O)n2C | 20.6 µM (active)
O=C(O)c1ccc(/C=N/NC(=S)NCc2ccccc2)cc1 | inactive
CNC(=S)NNC(=O)c1ccc(N(C)C)cc1 | inactive
C/C(CCc1ccccc1)=N\NC(=O)c1ccc(CN2CCOCC2)cc1 | inactive
COc1cc(/C=C/C(=O)OCC(=O)NCCCc2ccccc2)ccc1O | inactive
FC(F)(F)c1cc(Nc2nc3ccccc3c3nncn23)ccc1Cl | 23.1 µM (active)

SMILES | Potency
COc1ccc(S(=O)(=O)Nc2ccc(S(=O)(=O)N3CCCCC3)cc2)cc1OC | inactive
O=C(Cn1[nH]c(=O)c2ccccc2c1=O)Nc1cccc(-c2nnc3n2CCCCC3)c1 | inactive
COC(=O)c1cc2nc(-c3ccccc3)cc(C(F)(F)F)n2n1 | inactive
O=C(Nc1ccccc1C(=O)O)c1ccc(N2C(=O)C3CC=CCC3C2=O)cc1 (configuration not stated) | inactive
CCCCOc1ccc(N(CC(=O)NC(C)C)C(=O)CCC(=O)Nc2ccccn2)cc1 | inactive
COc1ccc(NS(=O)(=O)c2cc3c(cc2C)N(C(C)=O)CCO3)cc1 | inactive
Cn1c(NCc2cccnc2)nc2cc(-c3ccc(F)cc3)sc2c1=O | inactive
CCOC(=O)c1ccc(NC(=O)CCn2c(=O)oc3ccccc32)cc1 | inactive
COc1ccc(C(=O)NCC(=O)N/N=C/c2ccc([N+](=O)[O-])o2)cc1OC | 2.31 µM (active)
COC(=O)c1ccc(OC)c(Cn2c(=O)n(Cc3ccccc3)c(=O)c3c2c2cc(OC)ccc2n3C)c1 | inactive
COc1ccc(-c2csc3nc(-c4ccccc4F)oc(=O)c23)cc1OC | 18.4 µM (active)
COc1ccc(NC(=S)NC2CCS(=O)(=O)C2)cc1 (configuration not stated) | inactive
Cc1ccc(Nc2c(-c3ccc(C)s3)nc3ccccn23)cc1 | 16.4 µM (active) and 20 µM (active)
CCN(CC)c1ccc(/C=N/NC(=O)c2cnccn2)c(O)c1 | 5.17 µM (active)
Cc1ccc(NC(=O)COc2ccc(/C=N\NC(=O)c3cccnc3)cc2)cc1C | inactive
O=C(O)c1cc(S(=O)(=O)NC2CCCc3ccccc32)ccc1O (configuration not stated) | inactive
CN1C(=O)C2(OCCCO2)c2cc(Cl)ccc21 | inactive
COc1ccc(OCCC(=O)c2ccc(OC)cc2)cc1 | 2.59 µM (active)
CC1CC(C)CN(S(=O)(=O)c2cccc(C(=O)N3C(=O)c4cccc(N)c4C3=O)c2)C1 (configuration not stated) | inactive
O=C(c1cc(COc2c(F)cccc2F)on1)N1CCSCC1 | inactive
Cc1cccc(-c2nc(SCC(=O)Nc3cc(C)on3)c3c(=O)n(C)c(=O)n(C)c3n2)c1 | inactive
CCOc1ccc(N/C=C/C(=O)c2cc(OC)c(OC)c(OC)c2)cc1 | 14.6 µM (active)

SMILES | Potency
C=Cc1ccc(Cn2c(C(=O)OC)cc3sc(C)cc32)cc1 | inactive
Cc1cc(-c2ccc(C)c(S(=O)(=O)Nc3ccc(S(N)(=O)=O)cc3)c2)on1 | inactive
CCNCc1cc2cc(C)ccc2[nH]c1=O | 18.4 µM (active)
Cc1oc2c(c1C(=O)N1CCOCC1)C(=O)c1ccccc1C2=O | 2.59 µM (active)
Cc1coc(C)c1C(=O)CC1(O)C(=O)N(C)c2ccc(Cl)cc21 (configuration not stated) | inactive
CCOc1c(OC)cc(C2C(C#N)=C(N)Oc3n[nH]c(-c4ccncc4)c32)cc1OC (configuration not stated) | inactive
CSCCC(NC(=O)COc1ccccc1)C(=O)OCc1ccc(Cl)cc1 (configuration not stated) | inactive
Cc1nccn1CCCNC(=O)CC1C(=O)NCCN1Cc1ccc(Cl)c(F)c1 (configuration not stated) | inactive
COc1cc(C2C3C(=O)N(c4ccccc4)C(=O)C3ON2c2ccccc2)ccc1O (configuration not stated) | inactive
O=C(NN=Cc1ccc2c(c1)CCC2)c1ccccc1O | inactive
CC(C)CN1CC(C)C(=O)N(c2ccccc2)C1=S (configuration not stated) | inactive
COc1ccc([C@H]2N[C@]3(CCCN(CC4CCCCC4)C3=O)[C@H]3C(=O)N(C)C(=O)[C@@H]23)cc1 | inactive
CN1CCc2c(sc3c2c(NCc2ccco2)nc2nnnn23)C1 | 29.1 µM (active)
CCOc1ccc(N/C(N)=N/c2nc(C)c(C)c(=O)[nH]2)cc1 | inactive
O=C(c1ccc(Cl)cc1)n1nc(-c2cccnc2)nc1NCc1ccc(F)cc1 | inactive
Cn1sc(=O)c2cc(S(=O)(=O)NC3CC3)ccc21 | 2.91 µM (active)
CN(CC(=O)Nc1ccccc1Cl)C(=O)c1ccccc1SCC(=O)N1CCCC1 | inactive
C#CC(C)(C)NC(=O)c1cnc(-c2ccccc2)nc1-c1ccccc1 | inactive
CCCCNS(=O)(=O)CCNCc1ccccc1OC | inactive
O=C(NCCCO)/C(=C\C=C\c1ccccc1)NC(=O)c1ccccc1Cl | inactive
COc1ccccc1CNC(=O)Cn1c(=O)oc2cc(Cl)ccc21 | inactive
CCc1ccc(Nc2nn3c(=O)c4cc5c(cc4nc3s2)OCO5)cc1 | inactive

SMILES | Potency
Cc1ccc(Cl)c(OCC(=O)N2CCc3ccccc3C2)c1 | inactive
COc1ccc(C(=O)NC2=NCCS2)c(OC)c1 | inactive
CCN(CC)c1ccc2cc(C(N)=O)/c(=N\NC(=O)c3ccncc3)oc2c1 | 16.4 µM (active)
O=C(c1ccc(C(F)(F)F)cc1)N1CCC(c2nc(-c3ccc(S(=O)(=O)N4CCCC4)cc3)no2)CC1 | 20.6 µM (active)
COc1ccc(S(=O)(=O)N2CCCCCC2)cc1C(=O)N(C)Cc1cccc(OC)c1OC | inactive
O=C(CCCn1c(=O)c2sccc2n(CC(=O)NCC2CCCO2)c1=O)NCc1ccco1 (configuration not stated) | inactive
Cc1ccc(NC(=O)NCC(c2cccnc2)N2CCOCC2)cc1 (configuration not stated) | inactive
COC(=O)[C@H]1[C@H]2C[C@H]3c4[nH]c5ccccc5c4CCN3C[C@@H]2CC[C@@H]1O | inactive
CC1(C)Cc2ccccc2-c2nnc(-c3cccc(O)c3)n21 | inactive
CCN(CC(=O)Nc1ccccc1C(F)(F)F)C(=O)C1CCN(C(=O)Nc2ccccc2)CC1 | inactive
CC(Sc1nncs1)C(=O)NCc1ccc2c(c1)OCO2 (configuration not stated) | inactive
COc1ccc(NC(=O)c2cc3cc(C)ccc3n2C)cc1 | inactive
CCN(C(=O)Cn1c(=O)nc(-c2ccccc2)c2cc(Cl)ccc21)c1cccc(C)c1 | inactive
Cc1ccc(NC(=O)COC(=O)CNC(=O)c2ccc(Cl)cc2Cl)cc1S(=O)(=O)N1CCOCC1 | inactive
Cc1cccc2c1cnn2C(=O)CCC(=O)NC1CCCCC1 | inactive
COc1ccccc1CC(NC(C)=O)C(=O)NC1CCN(C(=O)Nc2ccccc2Cl)CC1 (configuration not stated) | inactive
O=C(Nc1ccncc1)c1ccccc1[N+](=O)[O-] | inactive
O=C(NCC1CCCO1)c1ccc2ccccc2n1 (configuration not stated) | inactive
Cn1ncc([N+](=O)[O-])c1C(=O)Nc1cc(Cl)ccc1Cl | inactive
Cc1ccc(Nc2c(O)nc[nH]c2=O)cc1C | inactive
Cc1ccc(S(=O)(=O)N2CC(O)C[C@H]2C(=O)OCC(=O)Nc2ccc(N3CCOCC3)cc2)cc1C (some centres not stated) | inactive
Cc1ccc(Cn2c(C)c3cnn(CC(=O)NCc4ccccc4)c(=O)c3c2C)cc1 | 2.91 µM (active)

SMILES | Potency
CC(C)(C)C(=O)COC(=O)c1cc(S(=O)(=O)N2CCCCC2)ccc1N1CCOCC1 | inactive
CC(C)C12CN3CC(C(C)C)(CN(C1)C3c1ccc(OCc3ccccc3)cc1)C2=O (configuration not stated) | inactive
Cn1c(=O)c2ccccc2n(CC(=O)Nc2ccc3c(c2)OCCO3)c1=O | inactive
COc1ccccc1-n1c(SCC(=O)Nc2cccc(C(=O)O)c2)nnc1-c1ccccc1O | inactive
CC(NC(=O)CC1SC(N)=NC1=O)c1ccccc1 (configuration not stated) | inactive
O=[N+]([O-])c1cc(S(=O)(=O)NCCc2ccccn2)ccc1Cl | inactive
C=CC(=O)Nc1ccc(Nc2ccnc(Nc3ccc(N4CCN(C)CC4)cc3)n2)cc1 | 9.2 µM (active)
COc1ccc(OCc2ccc(-c3nc(C#N)c(N4CCN(c5ccccc5)CC4)o3)o2)cc1 | inactive
COc1ccccc1Cc1nc(-c2ccc(C)cc2)no1 | inactive
Cc1cccc(-n2ncc(C(=O)N3CCC(C)CC3)c2C2CCN(C(=O)OC(C)(C)C)CC2)c1 | inactive
COc1ccc(-c2c(C#N)cnc(C)c2C)c(O)c1OC | inactive
Cn1nccc1C(=O)NCC1CCC2(CCN(Cc3c(O)ccc4ccccc34)CC2)O1 (configuration not stated) | inactive
CC1=NN(C(=O)Cc2ccc(C)cc2)C(O)(c2cccnc2)C1 (configuration not stated) | inactive
Cc1cc(Nc2ccc(C)c(C)c2)n2ncnc2n1 | inactive
COc1ccc(/C=C/C(=O)Nc2cccnc2)cc1OC | inactive
CCOc1ccc(NC(=O)CC2C(=O)N(c3ccccc3)C(=O)N2CCOC)cc1 (configuration not stated) | inactive
COc1ccc(-c2cc(-c3ccc(F)cc3)nc3c2COc2ccccc2-3)cc1 | inactive
O=C1Nc2ccc([N+](=O)[O-])cc2C1=Nc1cccc(CO)c1 | 16.4 µM (active)
CCC(=O)Oc1cccc(C(=O)Nc2ccc(-c3nnc(-c4ccco4)o3)cc2)c1 | 6.51 µM (active)
